Results on 25 compounds are retold here after PubChem BioAssay (Tox21).

Values without a mark were called inactive. Inconclusive results are not listed. Active and inactive are the calls of the source. Unless noted, calls follow the shape of the dose curve; as a rule, active = well fitted curve in the direction sought with a large enough effect in the repeat runs; inconclusive = weak or mixed curves; inactive = no such curve, though single readings can be large; an effect the other way counts as inactive or inconclusive.

Experiment [1] is described as follows: qHTS assay for small molecule agonists of the p53 signaling pathway (AID 651631; calls by dose curve; also: nearly all actives have a fitted effect of over 15% in size). The method in brief: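 p53RE-bla HCT-116 cells; compounds 16 h, 37 °C; LiveBLAzer B/G FRET substrate 2 h RT; fluorescence intensity read-out, qHTS format.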
Experiment [2] in a line: qHTS assay for small molecules that induce genotoxicity in human embryonic kidney cells expressing luciferase-tagged ATAD5 (AID 651632). Also: nearly all actives have a fitted effect of over 15% in size. The method in brief: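 A rise in luciferase signal from ATAD5-tagged HEK293T cells marks genetic stress. Cells were exposed to compounds for 16 hr at 37C, 5% CO2, then luciferase was quantified after a 30 min room-temperature incubation with Amplite.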
A general note: qHTS replaces the single test concentration by a dilution series.

Experiment [3] can be described thus: qHTS assay for small molecule agonists of the p53 signaling pathway - cell viability (AID 651633; calls by dose curve;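 also: p53RE-bla HCT reporter cells with a stable beta-lactamase p53 reporter; series mostly up to about 83 µM; nearly all actives have a fitted effect of over 30% in size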). The method in brief: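 p53RE-bla cells, seeded at 4,000 per well and rested 5 h at 37 C/5% CO2, received compounds in DMSO for 16 h at 37 C. CellTiter-Glo was then added, and luminescence was read after 30 min at room temperature to gauge cytotoxicity.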
Experiment [4] is described as follows: qHTS assay for small molecules that induce genotoxicity in human embryonic kidney cells expressing luciferase-tagged ATAD5 - cell viability (AID 651634; calls by dose curve; also: nearly all actives have a fitted effect of over 25% in size). The gist of the method: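 Cytotoxicity counter-readout: after 15.5 hr compound treatment at 37C, live-cell protease activity in ATAD5-luciferase HEK293T cells measured by CellTiter-Fluor fluorescence, 30 min development at 37C.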

Experiment [5] can be described thus: qHTS assay for small molecule disruptors of the mitochondrial membrane potential - cell viability (AID 720634; calls by dose curve;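 also: human HepG2 liver cancer cells; series mostly up to about 83 µM; nearly all actives have a fitted effect of over 20% in size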). The gist of the method: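 Cytotoxicity was quantified from ATP content by CellTiter-Glo luminescence in the same wells as the MMP dye read-out. HepG2 (2,000 cells/well) were plated overnight and exposed to compounds for 1 hr at 37 C.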
Experiment [6] can be described thus: qHTS assay for small molecule disruptors of the mitochondrial membrane potential (AID 720635). Also: potency is read from the fitted curve at half-maximal effect. The method in brief: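 HepG2 cells (2,000/well) attached overnight at 37C, then took compound for 1 hr at 37C, 5% CO2. Mito-MPS dye was added for 30 min; fluorescence was read at 490/535 nm (monomers) and 540/590 nm (aggregates).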
A short description of experiment [7]: qHTS assay to test for compound auto fluorescence at 590 nm (red) in HepG2 cells (AID 720674). The gist of the method: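 Compound auto-fluorescence is scored relative to Rose Bengal sodium, measured at 540/590 nm in live HepG2 cultures after 1 hr compound contact (37 C, 5% CO2).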
The nature of experiment [8]: qHTS assay to test for compound auto fluorescence at 535 nm (green) in HepG2 cells (AID 720675).
A short description of experiment [9]: qHTS assay to test for compound auto fluorescence at 460 nm (blue) in HEK293 cells (AID 720678). The gist of the method:
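Blue read-out at excitation 405 nm and emission 460 nm follows overnight compound exposure of HEK293 cells at 37C in 5% CO2. Activity is given as auto fluorescence equivalency to triamterene.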

The nature of experiment [10]: qHTS assay to test for compound auto fluorescence at 590 nm (red) in HEK293 cells (AID 720679). The gist of the method: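 Red channel, Ex/Em 540/590nm; signal expressed as equivalency to Rose Bengal sodium. HEK293, 2,000 cells/well, 10% dialyzed FBS; 23 nL compound pinned after 4-5 hr attachment; overnight 37C/5% CO2 before reading.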
% is scaled to controls: 0 for no effect and ±100 for the full control effect.

Turning to `CCCCCCCC/C=C\CCCCCCCC(=O)OC[C@@H](O)[C@H]1OC[C@H](O)[C@H]1O`, the call in experiment [1], in experiment [2], in [3], in experiment [5], in experiment [7] and in experiment [8] was inactive. Further, the outcome in experiment [9] and in [10] was inactive. Moreover, the Potency result in experiment [4] and in [6] was “inactive” each time.

`C=C[Si](C)(C)O[Si](C)(C)C=C`: the compound was called inactive in experiment [1], in experiment [2], in [3], in experiment [5], in experiment [7] and in [8]. Besides, the compound was classed as inactive in experiment [9] and in experiment [10]. Besides, the Potency entry in experiment [4] and in experiment [6] was “inactive” in each case.

Regarding `O=C1c2ccccc2-c2ccccc21`, the compound was classed as inactive in [1], in experiment [2], in experiment [3], in experiment [5], in [7] and in [8]. For the same compound, the call in experiment [9] and in [10] was inactive. In experiment [4], the Potency entry is “inactive”. In addition, the Potency in experiment [6] was 55.9 µM (active).

Consider `O=C1CC[C@H](C(=O)N2CCCCC2)N1`, for which the outcome in [1], in experiment [2], in experiment [3], in experiment [5], in experiment [7] and in experiment [8] was inactive. The result in experiment [9] and in experiment [10] was inactive. Further, the Potency entry in experiment [4] and in experiment [6] was “inactive” throughout.

As for `CNCc1ccccc1`, the result in experiment [1], in [2], in [3], in experiment [5], in [7] and in experiment [8] was inactive. The outcome in experiment [9] and in [10] was inactive. Also, the Potency entry in [4] and in [6] was “inactive” each time.

On to `C=CCOCC(CO)(COCC=C)COCC=C`, for which the outcome in experiment [1], in experiment [2], in [3], in experiment [5], in [7] and in [8] was inactive. Moreover, the outcome in experiment [9] and in experiment [10] was inactive. Moreover, the Potency entry in experiment [4] and in [6] was “inactive” each time.

In the case of `C1CCN2C[C@@H]3C[C@@H](CN4CCCC[C@@H]34)[C@H]2C1`, the outcome in [1], in experiment [2], in experiment [3] and in experiment [5] was inactive. Besides, the Potency entry in experiment [4] and in [6] was “inactive” each time. For the same compound, the fluorescence, relative to Rose Bengal in experiment [7] is 0.0708% [at 18.6 µM]. Further, the fluorescence, % of fluorescein control in experiment [8] was -0.0003% [at 18.6 µM]. Moreover, the fluorescence, % of triamterene in experiment [9] was 0.214% [at 18.6 µM]. Further, the fluorescence, % of fluorescent control in experiment [10] is -0.036% [at 18.6 µM].

Turning to `Nc1ccc(S(=O)(=O)NC(=O)c2ccccc2)cc1`, the call in experiment [1], in experiment [2], in experiment [3] and in [5] was inactive. Further, the Potency entry in experiment [4] and in experiment [6] was “inactive” throughout. Also, the fluorescence, relative to Rose Bengal in [7] was 0.536% [at 18.6 µM]. Moreover, the fluorescence, % of fluorescein control in [8] was -0.394% [at 18.6 µM]. Besides, in experiment [9], the fluorescence, % of triamterene was -0.236% [at 18.6 µM]. Besides, the fluorescence, % of fluorescent control in experiment [10] is -0.801% [at 18.6 µM].

On to `O=C(O)/C=C/c1ccccc1`, for which the compound was classed as inactive in experiment [1], in [2], in experiment [3], in experiment [5], in [7] and in [8]. Besides, the result in experiment [9] and in [10] was inactive. The Potency result in experiment [4] and in [6] was “inactive” throughout.

Regarding `Nc1c(NC/C=C\COc2cc(CN3CCCCC3)ccn2)c(=O)c1=O`, the outcome in experiment [1], in experiment [2], in [3], in experiment [5], in experiment [7] and in experiment [8] was inactive. The compound was classed as inactive in experiment [9] and in experiment [10]. The Potency result in experiment [4] and in experiment [6] was “inactive” throughout.

Regarding `CCCCCC1Nc2cc(C(F)(F)F)c(S(N)(=O)=O)cc2S(=O)(=O)N1` (centres undefined), the call in experiment [1], in experiment [2], in experiment [3], in [5], in experiment [7] and in [8] was inactive. The outcome in experiment [9] and in experiment [10] was inactive. For the same compound, the Potency result in [4] and in experiment [6] was “inactive” throughout.

Regarding `CCCCCCCCCOCC1CO1` (centres undefined), the compound was called inactive in experiment [1], in experiment [2], in [3], in experiment [5], in experiment [7] and in experiment [8]. The result in [9] and in experiment [10] was inactive. Also, the Potency result in experiment [4] and in experiment [6] was “inactive” throughout.

For the compound `NS(=O)(=O)c1ccccc1OC(F)(F)F`, the outcome in experiment [1], in experiment [2], in [3], in experiment [5], in [7] and in experiment [8] was inactive. Also, the result in experiment [9] and in experiment [10] was inactive. In addition, the Potency entry in [4] is “inactive”.

Consider `CC(C)SCc1ccco1`, for which the outcome in experiment [1], in [2], in [3], in experiment [5], in experiment [7] and in experiment [8] was inactive. Moreover, the outcome in [9] and in experiment [10] was inactive. In [4], the Potency result is “inactive”.

Consider `COc1ccc(NS(=O)(=O)c2ccc(N)cc2)nn1`, for which the outcome in experiment [1], in experiment [2], in [3] and in experiment [5] was inactive. In addition, the Potency entry in [4] is “inactive”. Also, in [7], the fluorescence, relative to Rose Bengal is 0.178% [at 18.6 µM]. The fluorescence, % of fluorescein control in [8] was -0.0175% [at 18.6 µM]. Further, the fluorescence, % of triamterene in [9] was -0.19% [at 18.6 µM]. Moreover, the fluorescence, % of fluorescent control in experiment [10] was -0.981% [at 18.6 µM].

In the case of `CCCCOC(=O)C(C)OC(=O)CCC` (centres undefined), the result in experiment [1], in [2], in [3], in experiment [5], in experiment [7] and in experiment [8] was inactive. Besides, the outcome in experiment [9] and in experiment [10] was inactive. Also, in [4], the Potency entry is “inactive”.

Take `Nc1cc(S(=O)(=O)O)ccc1S(=O)(=O)O`: the result in experiment [1], in experiment [2], in experiment [3], in [5], in experiment [7] and in [8] was inactive. For the same compound, the compound was classed as inactive in experiment [9] and in experiment [10]. Moreover, the Potency entry in [4] is “inactive”.

Turning to `C=CCOc1cc(Cl)ccc1C(=O)NCCN(CC)CC`, the compound was called inactive in experiment [1], in experiment [2], in experiment [3], in experiment [5], in experiment [7] and in [8]. For the same compound, the outcome in experiment [9] and in [10] was inactive. In addition, the Potency entry in experiment [4] was “inactive”.

With `CC(=O)Nc1ncc([N+](=O)[O-])s1`, the result in [1], in experiment [2], in experiment [3], in experiment [5], in experiment [7] and in experiment [8] was inactive. The compound was classed as inactive in experiment [9] and in experiment [10]. In addition, the Potency entry in experiment [4] is “inactive”.

Turning to `CCCCCCCCCCC`, the call in [1], in [2], in experiment [3], in [5], in experiment [7] and in experiment [8] was inactive. In addition, the compound was classed as inactive in experiment [9] and in [10]. Besides, the Potency result in [6] was “inactive”.

Turning to `Cc1cccc(C(=O)O)c1[N+](=O)[O-]`, the compound was classed as inactive in [1], in experiment [2], in [3], in [5], in experiment [7] and in [8]. Besides, the result in [9] and in experiment [10] was inactive. Also, in [4], the Potency entry was “inactive”.

Take `O=C(c1ccc2c(c1)C(=O)OC2=O)c1ccc2c(c1)C(=O)OC2=O`: the call in experiment [1], in experiment [2], in experiment [3], in experiment [5], in experiment [7] and in [8] was inactive. The compound was classed as inactive in experiment [9] and in [10]. For the same compound, the Potency entry in experiment [4] and in [6] was “inactive” in each case.

For the compound `CC1(N)CCC(C(C)(C)N)CC1` (centres undefined), the call in experiment [1], in experiment [2], in [3], in [5], in experiment [7] and in experiment [8] was inactive. The result in [9] and in experiment [10] was inactive. The Potency entry in [4] and in [6] was “inactive” throughout.

`CCCOC(=O)CCCCC(=O)OCCC`: the compound was classed as inactive in experiment [1], in [2], in experiment [3], in experiment [5], in experiment [7] and in experiment [8]. The result in [9] and in experiment [10] was inactive. In addition, the Potency entry in experiment [4] is “inactive”.

For the compound `OC[C@@H](O)[C@H](O)[C@@H](O)[C@@H](O)CO`, the call in experiment [1], in experiment [2], in experiment [3], in [5], in experiment [7] and in experiment [8] was inactive. Besides, the outcome in experiment [9] and in [10] was inactive. For the same compound, in experiment [4], the Potency entry is “inactive”.
